Measured values: PubChem BioAssay (EPA / NIEHS)
The source made the active and inactive calls. How the source made its calls: active means hit-call score of the fitted dose curve at least 0.9, where 1 is the maximum; inactive means score below 0.9.

These molecules were tested on Interleukin-1 alpha (IL1a), IL1A (gene 3552) (assay: BSK_KF3CT_IL1a: BioMAP Diversity Plus: KF3CT Assay for Interleukin-1 alpha (IL1a) Biomarker Activity (AID 2283070)). Conditions: primary human keratinocytes with fibroblasts; actives raise or lower the signal.
Method: BSK_KF3CT is a cell-based, multiplexed-readout assay that uses keratinocytes and foreskin fibroblasts, a human skin primary cell co-culture, with measurements taken at 24 hours after chemical dosing in a 96-well plate.BSK_KF3CT_IL1a is an assay component measured in the BSK_KF3CT assay. It measures IL-1a antibody related to regulation of gene expression using ELISA technology.Data from the assay component BSK_KF3CT_IL1a was analyzed into 1 assay endpoint. This assay endpoint, BSK_KF3CT_IL1a, was analyzed with bidirectional fitting relative to DMSO as the negative control and baseline of activity. Using a type of binding reporter, gain or loss-of-signal activity can be used to understand changes in the signaling as they relate to the gene IL1A. Furthermore, this assay endpoint can be referred to as a primary readout, because this assay has produced multiple assay endpoints where this one serves a signaling function. To generalize the intended target to other relatable targets, this assay endpoint is annotated to the cytokine intended target family, where the subfamily is interleukins.
The levels of cell surface (or secreted, indicated by the prefix "s") biomarker endpoints were measured by ELISA. Overt cytotoxicity to cells in confluent adherent cultures (all systems other than the BT system) was assessed by measuring total protein levels using sulforhodamine B (SRB) staining in parallel cultures at the time of biomarker measurements, indicated as SRB endpoints. For proliferation assays for adherent cell types, individual cell types are cultured at sub-confluence and relative cell numbers quantified by SRB staining at time points optimized for each system (48 h: 3C and CASM3C systems; 72 h: BT and HDF3CGF systems; 96 h: SAg system). SRB was performed by staining cells with 0.1% SRB after fixation with 10% TCA and reading wells at 560 nm.Viability and proliferation of PBMC (T cells) was quantified by Alamar Blue reduction for the SAg and BT systems. For PBMC viability (referred to as PBMC Cytotoxicity within the assay endpoint names), cells were plated (75,000/well in a 96-well plate) and then chemical samples added for 1 h before addition of activators, SEB and TSST-1 (20 ng/mL final concentration each). Cells were incubated for 90 h. Then, Alamar Blue (20 uL/well) (Invitrogen, Cat DAL1100) was added for 6 h, and the plates were read with a fluorescence microplate reader at 546/580 nm (excitation/emission). For PBMC proliferation, cells were plated and activated as above but incubated for only 16 h prior to addition of Alamar Blue. Plates were read after 6 h.

SMILES	outcome	AC50
CCCCCCCCCCCCCCCCCC(=O)OCC(CC)CCCC (stereo not given)	inactive	
CCCCC/C=C/C=C/C=O		29.5 µM (active)
C[C@H]1C[C@@H]2[C@H]([C@@H](O)C[C@@]3(C)[C@H]2CC[C@]3(O)C(=O)CO)[C@@]2(C)C=CC(=O)C=C12	inactive	
CC(C)c1ccc(C(C)C)cc1	inactive	
c1ccc2c(c1)c1cccc3ccc4cccc2c4c31		0.016 µM (active)
CCCCCCCCCC=O	inactive	
NCCNCCN	inactive	
O=C1OC2(c3cc(Br)c(O)c(Br)c3Oc3c2cc(Br)c(O)c3Br)c2c(Cl)c(Cl)c(Cl)c(Cl)c21		3.69 µM (active)
CCCCC(CC)COC(=O)/C=C\C(=O)OCC(CC)CCCC (stereo not given)	inactive	
CC(=O)Nc1ccccc1O	inactive	
CCC(=O)OCc1ccccc1	inactive	
CN(CCOc1ccc(CC2SC(=O)NC2=O)cc1)c1ccccn1 (stereo not given)		0.582 µM (active)
C=C[Si](OCC)(OCC)OCC	inactive	
C=CCOC(=O)CCC1CCCCC1	inactive	
O=C1CCCCCCCCCCCCCCO1	inactive	
N#Cc1ccc(CC(=NNC(=O)Nc2ccc(OC(F)(F)F)cc2)c2cccc(C(F)(F)F)c2)cc1	inactive	
CCn1c2ccccc2c2cc(N)ccc21	inactive	
COc1cc(C=O)ccc1OC(=O)C(C)C	inactive	
Cc1ccc(Nc2ccc(O)c3c2C(=O)c2ccccc2C3=O)cc1	inactive	
CC(=O)/C=C/C1=C(C)CCCC1(C)C	inactive	

SMILES	outcome	AC50
OC[C@H]1O[C@H](O[C@]2(CCl)O[C@H](CCl)[C@@H](O)[C@@H]2O)[C@H](O)[C@@H](O)[C@H]1Cl	inactive	
O=P(c1ccccc1)(c1ccccc1)c1ccccc1	inactive	
C#C[C@]1(O)CC[C@H]2[C@@H]3CCC4=Cc5oncc5C[C@]4(C)[C@H]3CC[C@@]21C	inactive	
c1ccc2sc(SN(C3CCCCC3)C3CCCCC3)nc2c1	inactive	
O=C(O)c1cn(C2CC2)c2cc(N3CCNCC3)c(F)cc2c1=O	inactive	
CC1CCC(C(C)CS)CC1S (stereo not given)		30.2 µM (active)
CCCCCCCCC=O	inactive	
C=C(C)C(=O)O[C@H]1C[C@@H]2CC[C@@]1(C)C2(C)C		20 µM (active)
CC(C)Oc1ccccc1O	inactive	
O=C(O)c1ccc([N+](=O)[O-])cc1	inactive	
O=C(O)c1cn(-c2ccc(F)cc2)c2cc(N3CCNCC3)c(F)cc2c1=O	inactive	
O=C=NC1CCC(CC2CCC(N=C=O)CC2)CC1 (stereo not given)	inactive	
OC1OC[C@@H](O)[C@H](O)[C@H]1O (stereo not given in full)	inactive	
CNC[C@H](O)c1cccc(O)c1	inactive	
CC[Si](OC(C)=O)(OC(C)=O)OC(C)=O	inactive	
Cc1cc(C2(c3cc(C)c(O)cc3C)OS(=O)(=O)c3ccccc32)c(C)cc1O	inactive	
CCc1c(C)cc(N)c(CC)c1N		1.94 µM (active)
Nc1cc([N+](=O)[O-])ccc1Cl	inactive	
BrC1CCC(Br)C(Br)CCC(Br)C(Br)CCC1Br (stereo not given)	inactive	
Cc1ccc(O)c(C(C)(C)C)c1		28.9 µM (active)
